Bioassay records (PubChem BioAssay)
The list is not random: actives were taken first. Their share in the collection is about 17%.
ClpP mod – qHTS Assay for Activators of ClpP | ATP-dependent Clp protease proteolytic subunit (Bacillus subtilis (strain 168)), P80244 | purified B. subtilis ClpP, FRET peptide cleavage, 20 min | Potency, µM (top dose mostly 57.5 µM), inactives show at the highest dose activity change, negative = active | 340,000 compounds, 1.9% hits | AID 651965, 2013; active = well fitted falling curve with a large enough effect; inconclusive = small, poorly fitted or top-dose-only effect; inactive = no such curve, though single readings can be large or run the other way; also: the source files actives as falling curves though it sought activators and does not explain the sign; nearly all actives have a fitted effect of over 65% in size
Target sequence (P80244 whole entry, looked up): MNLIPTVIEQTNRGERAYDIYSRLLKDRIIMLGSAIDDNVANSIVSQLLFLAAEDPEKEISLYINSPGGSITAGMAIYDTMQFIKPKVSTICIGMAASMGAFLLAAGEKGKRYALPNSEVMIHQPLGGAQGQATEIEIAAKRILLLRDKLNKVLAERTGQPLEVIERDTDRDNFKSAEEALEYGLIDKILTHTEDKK
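Buffer: 100 mM Tris/HCl pH8, 100 mM KCl, 0.05% low protease BSA, 2.5% glycerol, 0.01% Tween-20. ClpP 10 microg/mL final; 20 min RT; delta FRET normalized to ADEP and DMSO controls.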
DT40 TDP1 CPT – qHTS for Inhibitors of human tyrosyl-DNA phosphodiesterase 1 (TDP1): qHTS in cells in presence of CPT; chicken DT40 Tdp1-/-;hTDP1 cells + 20 nM CPT, ATP luminescence, 48 h; Potency, µM (top dose mostly 46.2 µM), inactives show top-dose activity change, negative = growth inhibition, actives largely listed as inhibitors; 420,000 compounds, 12% hits; also: % is scaled to controls: 0 for no effect and ±100 for the full control effect; nearly all actives have a fitted effect of over 55% in size
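Cell growth measured by CellTiter-Glo luminescence after a minimum 48 h, 37 C compound exposure with 20 nM CPT in Tdp1-knockout DT40 cells stably expressing hTDP1, seeded 400/well; qHTS titration format.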
DT40 TDP1 no CPT – qHTS for Inhibitors of human tyrosyl-DNA phosphodiesterase 1 (TDP1): qHTS in cells in absence of CPT | 420,000 compounds, 15% hits | Potency, µM (top dose mostly 46.2 µM), for the others: at the highest dose activity change, negative = growth inhibition, hits mostly inhibitors | DT40 Tdp1-/- hTDP1 cells, no CPT, ATP luminescence, 48 h | AID 686978, 2013; also: % is scaled to controls: 0 for no effect and ±100 for the full control effect; nearly all actives have a fitted effect of over 55% in size
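Camptothecin absent (DMSO only). Human TDP1-complemented DT40 knockout cells, 400 cells/well, 37 °C for minimum 48 hr; ATP measured via CellTiter-Glo, 30 min dark incubation, luminescence.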
TDP1 block – qHTS Assay for Inhibitors of Tyrosyl-DNA Phosphodiesterase (TDP1); recombinant TDP1, AlphaScreen DNA substrate cleavage; Potency, µM (top dose mostly 130 µM), without a hit: at the highest dose activity change, negative = inhibition, most hits filed as inhibitors; Tyrosyl-DNA phosphodiesterase 1 (Homo sapiens), Q9NUW8; 350,000 compounds, 0.28% hits; also: % is scaled to controls: 0 for no effect and ±100 for the full control effect; nearly all actives have a fitted effect of over 40% in size
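E. coli-derived human Tdp1, 1 nM final. Cpd preinc 15 min RT; substrate 15 nM final, 5 min RT; AS bead mix 10 ug/ml final, 10 min RT. Signal loss = tyrosine-FITC cleavage. No-enzyme wells = max signal.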
Starred values were filed as active, the others as inactive; u = inconclusive; x = no result given; ! = not active in a repeat; [ ] = dose if it differs, or a comment. Unless noted, calls follow the shape of the dose curve; as a rule, active = well fitted curve in the direction sought with a large enough effect; inconclusive = small, poorly fitted or top-dose-only effect, or another doubt; inactive = no such curve, though single readings can be large; an effect the other way counts as inactive or inconclusive. Potency is read from the fitted curve at half-maximal effect.

SMILES	ClpP mod	DT40 TDP1 CPT	DT40 TDP1 no CPT	TDP1 block
Cc1ccc(-n2nc(C(=O)N(C)c3ccccc3Cl)c3c4ccccc4n(C)c3c2=O)cc1	-3%	18µM*	13µM*	5%
Cn1cc(S(=O)(=O)N2CCCC2)cc1C(=O)NCc1ccccc1Cl	-5%	16µM*	-16%	x
CC(=O)Nc1ccc(S(=O)(=O)NNC(=O)COc2ccc(Cl)cc2Cl)cc1	x	-13%	8%	4%
Oc1ccc(O)c(-c2cnns2)c1	-1%	15µM*	u	5%
CCCNc1nc(Nc2ccc(C)c(Cl)c2)c2cnn(C)c2n1	4%	16µM*	23µM*	x
O=C(C[C@H]1C/C=C\CCC(=O)O[C@@H](c2ccccc2)CNC1=O)NCCO	-3%	1%	2%	1%
COc1c(C)cc(S(=O)(=O)NCCc2c(C)[nH]c3ccccc23)c(C)c1C	-1%	u	u	12%
O=C1NC[C@H](Cc2ccccc2)N(C[C@@H]2CCCN2C[C@H](Cc2ccc(O)cc2)N2C[C@H](Cc3ccccc3)N(CC3CCCCCC3)C(=O)C2=O)C1=O	-1%	u	u	x
Cc1ccc(NC(=O)CNC(=O)C2CCCCC2)nc1	x	-10%	3%	-1%
CC1(C)CC(=O)C2=C(C1)Nc1cc3c(cc1C2c1ccc(F)cc1)OCO3 (centres undefined)	32µM*	u	u	5%
CC(O)CSc1nc2c(c(=O)[nH]c(=O)n2C)n1Cc1ccccc1 (centres undefined)	0%	-22%	-1%	1%
CCOC(=O)C1=C(O)C(=O)NC(c2ccccc2)=C(OCC)C1	-3%	-3%	-2%	8%
O=C(CN1CCN(C(=O)CN2C(=O)NC3(CCCC3)C2=O)CC1)Nc1cccc(F)c1	1%	7%	0%	0%[56.1 µM]
O=C(O)c1cccc(NC(=S)N/N=C/c2ccccc2OCc2cccc(Br)c2)c1	2%	23µM*	u	x
C=C1CC23C[C@H]4[C@@H]5[C@@]6(C)C[C@H](OC(=O)c7ccccc7)[C@@H](OC(C)=O)[C@]57[C@@H]2[C@@H](OC(C)=O)[C@H]1[C@@H](O)[C@H]3[C@H]7N4C6	x	x	x	10%[56.1 µM]
CCCCCCCCNS(=O)(=O)CCNCCCC	1%	u	16µM*	x
CCCCSc1nnc2n(-c3cccc(C)c3)c(=O)c3c4c(sc3n12)CCCC4	-7%	u	16µM*	x
Cc1cc(O)c(C=O)c2c1C(=O)Oc1c(COC(=O)/C=C/C(=O)O)c(O)c(C(=O)O)c(C)c1O2	x	-5%	-16%	40µM*
COc1ccc(Oc2nc(-c3ccncc3)nc3ccccc23)cc1	-5%	-3%	u	5%
COc1ccccc1Nc1ncc(C(=O)Nc2ccc(OC)c(OC)c2)c2ccccc12	80%	18µM*	16µM*!	6%
O=C(c1ccc(F)c(F)c1)N1CCC2(CC1)NCCc1[nH]cnc12	0%	-6%	16%	6%
COc1ccccc1OCCCOc1ccc(/C=C2\SC(=O)NC2=O)cc1OC	-2%	16µM*	13µM*	x
O=C1N[C@H](Cc2ccccc2)COC(=O)[C@H](Cc2ccc(F)cc2)CC/C=C/C[C@H]1CC(=O)N(CCO)Cc1ccccc1	0%	u	23µM*	0%
Cc1onc(-c2c(F)cccc2Cl)c1C(=O)Nc1cccc(S(=O)(=O)N2CCOCC2)c1	x	-26%	-28%	-1%
Cc1ccc(C)c(N2CCN(C(=O)c3ccc4[nH]c(C)c(C)c4c3)CC2)c1	-6%	12µM*	12µM*	11%
COC(=O)c1cc2c(cc1N)OCCO2	-2%	4%	-11%	8%
COc1cc(CNC(=O)c2sc3ncccc3c2-n2cccc2)cc(OC)c1OC	-10%	18µM*	10µM*	7%
O=C(Nc1ccccc1C(=O)N1CCCC1)c1ncoc1-c1cccc(Cl)c1	x	u	u	7%
CC(C)c1ccc(NC(=O)CSC2=Nc3ccccc3C3=NC(CC(=O)NC4CCCCC4)C(=O)N23)cc1 (centres undefined)	-2%	21µM*	21µM*	3%
COc1ccc(CNC(=O)N2CCN(c3ccc(F)cc3)CC2)cc1Cl	-3%	u	9.2µM*	9%
